# Screening data as filed in PubChem.
# An excerpt weighted towards active compounds, which were near 10% of everything screened.
# JMJD2A Tudor = inhibitors of human JMJD2A Tudor domain; AID 504339; O75164; Potency, µM (top dose mostly 114 µM), most hits filed as inhibitors; AlphaScreen JMJD2A-Tudor / H3K4me3 peptide binding; actives 4.4% (n = 390,000); note: nearly all actives have a fitted effect of over 50% in size
# HP1b binding inh = blocks HP1-beta chromodomain binding to methylated histone tails | AID 540317 | P83916 | Potency, µM (highest dose often 114 µM), usual class: inhibitors | actives 0.56% (n = 390,000) | AlphaScreen HP1-beta / biotin-H3K9me3 peptide binding; note: nearly all actives have a fitted effect of over 70% in size
#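 Compound inhibition of the preformed complex between 50 nM HP1-beta and 50 nM biotinylated H3K9me3 peptide was read by AlphaScreen. Buffer was PBS pH 7.4 with 0.01% Tween-20. Incubations ran 30 min at room temperature, with 10 ug/mL donor/acceptor beads.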
# G9a inh = G9a (human) methyltransferase inhibition; Q96KQ7; G9a H3K9 monomethylation, AlphaScreen, 2 h; Potency, µM (series often up to 102 µM), most hits filed as inhibitors; actives 8.8% (n = 350,000); note: nearly all actives have a fitted effect of over 75% in size
#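 Readings reflect AlphaScreen signal from monomethyl-H3K9 antibody detection. HMT at 20 nM; substrate b-H3K9 500 nM; cofactor SAM 20 uM; 2 h RT reaction; compounds tested as titrations in qHTS with 15 min preincubation.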
# BAZ2B inh = inhibitors of human BAZ2B bromodomain; actives 4.4% (n = 360,000); AlphaScreen BAZ2B-H3K14Ac peptide displacement; Potency, µM (top dose mostly 114 µM), most hits filed as inhibitors; note: nearly all actives have a fitted effect of over 60% in size
# Target sequence (Q9UIF8 whole entry, looked up): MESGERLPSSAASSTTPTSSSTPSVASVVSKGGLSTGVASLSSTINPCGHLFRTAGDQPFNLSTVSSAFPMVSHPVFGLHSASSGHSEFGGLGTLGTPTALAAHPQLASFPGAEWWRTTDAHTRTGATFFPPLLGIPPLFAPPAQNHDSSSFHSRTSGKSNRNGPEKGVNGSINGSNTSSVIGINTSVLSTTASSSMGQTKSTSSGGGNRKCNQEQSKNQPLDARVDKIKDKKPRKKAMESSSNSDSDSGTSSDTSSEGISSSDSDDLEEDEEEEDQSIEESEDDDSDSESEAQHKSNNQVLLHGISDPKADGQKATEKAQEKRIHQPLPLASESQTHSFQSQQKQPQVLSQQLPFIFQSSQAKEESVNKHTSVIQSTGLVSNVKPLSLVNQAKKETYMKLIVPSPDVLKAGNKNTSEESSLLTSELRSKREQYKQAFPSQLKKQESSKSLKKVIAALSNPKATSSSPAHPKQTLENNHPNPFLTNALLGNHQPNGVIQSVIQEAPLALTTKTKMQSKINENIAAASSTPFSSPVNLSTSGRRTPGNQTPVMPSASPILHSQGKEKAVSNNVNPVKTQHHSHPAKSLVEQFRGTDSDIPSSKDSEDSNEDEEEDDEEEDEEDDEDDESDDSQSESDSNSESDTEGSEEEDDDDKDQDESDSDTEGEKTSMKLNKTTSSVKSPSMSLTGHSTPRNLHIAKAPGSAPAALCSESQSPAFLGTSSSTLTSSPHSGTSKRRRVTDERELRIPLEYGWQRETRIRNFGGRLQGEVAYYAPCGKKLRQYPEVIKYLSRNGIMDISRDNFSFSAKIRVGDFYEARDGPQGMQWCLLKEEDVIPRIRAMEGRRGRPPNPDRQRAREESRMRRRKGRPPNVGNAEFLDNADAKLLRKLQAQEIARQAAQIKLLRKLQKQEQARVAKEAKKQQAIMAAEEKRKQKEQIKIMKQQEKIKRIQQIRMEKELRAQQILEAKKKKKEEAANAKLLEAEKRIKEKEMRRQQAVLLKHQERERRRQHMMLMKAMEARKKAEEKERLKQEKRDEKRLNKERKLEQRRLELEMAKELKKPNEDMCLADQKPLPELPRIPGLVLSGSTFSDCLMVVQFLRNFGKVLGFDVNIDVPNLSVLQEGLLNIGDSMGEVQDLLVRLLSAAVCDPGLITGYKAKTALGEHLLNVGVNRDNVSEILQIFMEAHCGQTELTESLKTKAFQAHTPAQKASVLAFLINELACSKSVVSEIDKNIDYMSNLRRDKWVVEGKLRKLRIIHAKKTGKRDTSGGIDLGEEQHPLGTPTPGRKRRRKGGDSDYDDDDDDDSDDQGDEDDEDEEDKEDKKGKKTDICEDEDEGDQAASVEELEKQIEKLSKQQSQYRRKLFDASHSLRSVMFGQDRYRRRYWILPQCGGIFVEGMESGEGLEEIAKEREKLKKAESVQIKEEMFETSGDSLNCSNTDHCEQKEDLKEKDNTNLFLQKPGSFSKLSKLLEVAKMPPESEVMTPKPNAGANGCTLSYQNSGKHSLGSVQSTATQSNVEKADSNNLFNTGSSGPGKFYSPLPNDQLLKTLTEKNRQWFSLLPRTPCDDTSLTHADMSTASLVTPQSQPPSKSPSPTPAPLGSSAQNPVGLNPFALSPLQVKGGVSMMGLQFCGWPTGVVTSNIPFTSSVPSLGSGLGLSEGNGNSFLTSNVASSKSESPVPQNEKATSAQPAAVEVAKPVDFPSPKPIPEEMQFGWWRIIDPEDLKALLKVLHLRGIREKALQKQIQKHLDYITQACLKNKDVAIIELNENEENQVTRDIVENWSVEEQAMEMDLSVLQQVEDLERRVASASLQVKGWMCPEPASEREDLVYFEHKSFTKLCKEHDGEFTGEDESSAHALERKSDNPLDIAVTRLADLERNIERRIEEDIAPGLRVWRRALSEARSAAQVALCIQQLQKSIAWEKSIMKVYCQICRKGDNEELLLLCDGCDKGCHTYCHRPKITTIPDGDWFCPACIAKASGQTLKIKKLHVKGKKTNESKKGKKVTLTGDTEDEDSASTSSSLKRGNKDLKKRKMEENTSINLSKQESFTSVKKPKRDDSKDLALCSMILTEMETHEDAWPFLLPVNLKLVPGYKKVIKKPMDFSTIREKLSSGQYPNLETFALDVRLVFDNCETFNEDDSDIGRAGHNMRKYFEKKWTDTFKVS
#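 Multi-concentration screen (max 110 uM) measuring displacement of acetylated histone H3 peptide from BAZ2B by AlphaScreen, using 50 nM protein, 50 nM peptide and 10 ug/mL streptavidin donor plus Ni-chelate acceptor beads.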
# GLS inh = blocks human kidney-isoform glutaminase activity; O94925; GLS enzymatic activity, qHTS titration; Potency, µM (top dose mostly 45.5 µM), usual class: inhibitors; actives 0.21% (n = 410,000)
#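 hKGA in 45 mM KH2PO4 (pH 8.2), 0.02% Tween-20 with compound, then 1mM L-Glutamine (stock as added) plus glutamate oxidase/HRP/Amplex red coupling mix. Fluorescence read initially and after 30 min at RT; signal change reflects glutamate formation.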
# Hits are given with their value; - = inactive; ? = inconclusive; . = no result shown; [ ] = remark or other dose. Calls come from the whole dose curve; as a rule, active = well fitted curve in the direction sought with a large enough effect; inconclusive = small, poorly fitted or top-dose-only effect, or another doubt; inactive = no such curve, though single readings can be large; an effect the other way counts as inactive or inconclusive.
SMILES,JMJD2A Tudor,HP1b binding inh,G9a inh,BAZ2B inh,GLS inh
Cc1nc(N2CCCCC2)c2ccsc2n1,0.794µM,?,20µM,5.01µM,.
COc1cc(C2NC(=O)NC(c3ccccc3)=C2C(C)=O)ccc1OCC#N (stereo not given),-,-,?,-,-
S=c1[nH]nc(-c2ccc3ccccc3n2)n1-c1ccccc1Cl,?,-,?,-,-
COc1ccc(Cc2nnc(NC(=O)c3ccccc3Cl)s2)cc1OC,-,-,-,-,-
Cc1cc(-c2n[nH]c(=S)n2Cc2ccccc2)cs1,18µM,-,1.3µM,-,-
O=c1[nH]cnc2nc3n(c12)CCCCC3,-,-,-[12.7 µM],-,-
CC(=O)NC(c1ccco1)c1cc(Cl)c2ccccc2c1O (stereo not given),-,-,-[12.7 µM],-,-
CSc1ccc(S(=O)(=O)NC(C)c2ccccc2)cc1 (stereo not given),-,-,?,-,-
O=C(Nc1cccc(N2CCCC2)c1)c1cccs1,?,?,3.2µM,?,-
Cc1cc(-c2n[nH]c(=S)n2-c2ccccc2C)cs1,35.5µM,-,1.26µM,-,-
CC(Sc1nnc(NCc2ccccc2)s1)C(=O)Nc1ccc2c(c1)C(=O)c1ccccc1C2=O (stereo not given),?,-,3.2µM,?,-
COCCNC(=O)CCCn1c(=O)c2cc(OC)c(OC)cc2n(CC(=O)c2ccc(Cl)cc2)c1=O,.,.,-,-,.
COc1ccccc1/C=C/C(=O)c1cc(Br)ccc1OC(=O)c1ccco1,56µM,-,.,.,-
O=C(O)C1Cc2ccccc2CN1C(=O)CCl (stereo not given),?,-,8.9µM,.,-
CCOc1cc(N2CCOCC2)c(OCC)cc1NC(=O)CN1C(=O)NC(CC(C)C)C1=O (stereo not given),-,-,-,-,-
O=[N+]([O-])c1cc2c(cc1/C=N/n1c(-c3ccccc3)n[nH]c1=S)OCO2,3.98µM,?,1.41µM,?,?
COc1ccc(C)cc1NC(=O)C(NC(=O)c1cc(OC)c(OC)c(OC)c1)C(C)C (stereo not given),40µM,?,-,.,-
COc1ccc(C(=O)Oc2cc(/C=N/NC(N)=S)ccc2OC)cc1,-,-,-,?,-
Fc1ccc(OCCCCCCN2CCCC2)cc1,-,-,-,-,-
Cc1ccc(NC(=O)C2CCN(C(=O)N3CCOc4ccccc43)CC2)cc1,-,-,-,-,-
Cc1cc(NC(=O)NC2(C(F)(F)F)Oc3ccc(Cl)cc3O2)no1 (stereo not given),?,-,7.9µM,-,-
Cn1c(=O)c2c(ncn2CCO)n(C)c1=O,-,-,-,-,-
CN1CCN(c2ccccc2NC(=O)c2ccc(N3CCCC3)c([N+](=O)[O-])c2)CC1,56µM,?,50µM,?,-
O=C(C1=NN[C@@H]2C(=O)N(c3cccc(C(F)(F)F)c3)C(=O)[C@H]12)c1cnccn1,?,-,40µM,-,-
NC(=O)CC(NC(=O)c1ccccc1)c1ccc(NCc2ccc(F)c(F)c2)c([N+](=O)[O-])c1 (stereo not given),?,-,71µM,?,-
SMILES,JMJD2A Tudor,HP1b binding inh,G9a inh,BAZ2B inh,GLS inh
COC(=O)c1ccccc1-n1c(CCC(=O)O)ccc1-c1ccc(F)cc1,-,-,?,-,-
CN(C)c1ccc2c(=O)cc[nH]c2c1,.,.,.,.,-
COCCSc1nnc(NC(=O)CS(=O)(=O)c2ccc(C)cc2)s1,-,-,-,-,-
CC(=O)N1N=C2/C(=C/c3ccccc3)CCCC2C1c1ccccc1 (stereo not given),?,-,.,-,-
CCOCCN1CCN(C(=O)CN2CCCC2=O)CC1,?,-,7.9µM,89µM,-
O=C(CN1CCCCCC1)Nc1ccccc1Cl,-,-,-,-,-
O=C1CCN(S(=O)(=O)c2ccccc2)N1,-,-,11µM,-,-
CCc1cc2ccccc2nc1SCC(=O)NC1CCCC1,-,-,-,-,-
COc1ccc(N2CCN(C3CCCN(C(=O)c4cccc(C)n4)C3)CC2)cc1 (stereo not given),-,-,50.1µM,-,-
O=[N+]([O-])c1ccc(OCCN2CCNCC2)cc1,25µM,?,.,50µM,-
Cc1ccc(-c2nsc(SCC(=O)NCC3CCCO3)n2)cc1 (stereo not given),-,-,-,.,-
CCC(C)c1ccccc1O (stereo not given),-,-,-[0.501 µM],-,-
O=C(CCc1nc(-c2ccccc2)no1)Nc1cccnc1,-,-,56.2µM,-,-
O=c1c2ccccc2nc(COc2ccccc2)n1/N=C/c1cc([N+](=O)[O-])ccc1O,-,-,-,-,-
C#CCOCCOCCOCCNc1nc(N2CCN(C(=O)[C@H](CCC(=O)O)n3cc(C(N)CO)nn3)CC2)nc(N2CCN(C(=O)[C@H](CCC(=O)O)n3cc(C(N)[C@H](C)CC)nn3)CC2)n1 (stereo not given in full),35µM,-,-,35µM,-
COC(=O)c1c(C)[nH]c(C(=O)C(C)OC(=O)C2CC(=O)N(CCc3ccccc3)C2)c1C (stereo not given),-,-,-[2.33 µM],56.2µM,-
CC(CCN1CCN(c2ccccc2)CC1)c1ccccc1 (stereo not given),-,-,?,?,-
CCCOc1ccc(-c2nc(C#N)c(N3CCC(C(N)=O)CC3)o2)cc1,-,-,.,-,-
CN(CC(=O)Nc1ccccc1C(F)(F)F)Cc1c(O)ccc2ccccc12,79µM,-,7.9µM,?,?
C#CCOCCOCCOCCNc1nc(N2CCN(C(=O)C([C@@H](C)CC)n3cc(C(N)CO)nn3)CC2)nc(N2CCN(C(=O)[C@H](CCC(=O)O)n3cc(C(N)[C@H](C)CC)nn3)CC2)n1 (stereo not given in full),.,.,?,35µM,.
CN(c1ccccc1)S(=O)(=O)c1cccc(NC(=O)CN2C(=O)NC3(CCCC3)C2=O)c1,-,-,56µM,-,-
Clc1ccc(N2CCN(/N=C/c3ccncc3)CC2)cc1,-,-,-,-,-
C=CCOc1ccc(CNc2ccc3[nH]c(=O)[nH]c3c2)cc1,?,-,-,-,11µM
CCOC(=O)c1ccc(N2C(=O)CC(Sc3ncccn3)C2=O)cc1 (stereo not given),-,-,?,-,-
CCc1nc2sc3ccccc3c(=O)c2c(=O)n1Cc1ccco1,56µM,-,-,?,-
COc1ccc(-c2nc3oc4cc(OC)ccc4c(=O)c3c(=O)n2Cc2ccco2)cc1,-,-,25µM,-,-
Cc1ccc(OCC(=O)NNC(=O)c2cccnc2)cc1,-,-,79µM,-,-
O=S(=O)(/N=C(/c1ccccc1Cl)N1CCOCC1)c1ccccc1,-,-,-[0.0925 µM],-,-
Cc1nn(Cc2ccccc2)c2c1C(c1cccnc1)C(C#N)=C(N)O2 (stereo not given),-,-,50µM,-,-
O=C(COC(=O)Cc1ccc2c(c1)OCCO2)Nc1ccc(S(=O)(=O)N2CCCC2)cc1,-,-,-[12.7 µM],-,-
